# The source made the active and inactive calls. Rule for the calls: active = hit-call score of the fitted dose curve at least 0.9, where 1 is the maximum; inactive = score below 0.9.
# Read-out: Lipase C (LIPC), LIPC (gene 3990)
# Assay: LTEA_HepaRG_LIPC: Life Technologies and Expression Analysis (LTEA) Assay for Lipase C (LIPC) using HepaRG (AID 2283514)
# Conditions: mRNA level, 48 h; actives raise or lower the signal
# In short: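 In this multiplexed gene-expression screen, human HepaRG cultures received test chemicals for 48 h across eight concentrations with 100 uM highest, in duplicate. Values reflect LIPC mRNA induction or suppression versus DMSO vehicle, from normalized qRT-PCR.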
SMILES,outcome,AC50
COCC(C)N(C(=O)CCl)c1c(C)csc1C (configuration not stated),inactive,–
COC(=O)c1c(C(F)F)nc(C(F)(F)F)c(C2=NCCS2)c1CC(C)C,inactive,–
Cn1c(-c2ccccc2)cc(-c2ccccc2)[n+]1C,–,28 µM (active)
COC(=O)NS(=O)(=O)c1ccc(N)cc1,inactive,–
CC(C)Nc1nc(Cl)nc(NC(C)C)n1,inactive,–
COC(=O)NC(=S)Nc1ccccc1NC(=S)NC(=O)OC,inactive,–
Clc1cccc(C(Cl)(Cl)Cl)n1,inactive,–
COP(=S)(OC)Oc1ccc([N+](=O)[O-])c(C)c1,inactive,–
CCOP(=S)(OCC)Oc1nc(Cl)n(C(C)C)n1,inactive,–
COc1cc(Cl)c(OC)cc1Cl,inactive,–
CCCCC(O)(Cn1cncn1)c1ccc(Cl)cc1Cl (configuration not stated),–,75.2 µM (active)
CNC(=O)N(C)c1nnc(C(C)(C)C)s1,inactive,–
O=C(Nc1ccccc1-c1ccc(Cl)cc1)c1cccnc1Cl,inactive,–
CCNC(=O)NC(=O)C(C#N)=NOC,–,50 µM (active)
CCN(CC)C(=O)C(C)Oc1cccc2ccccc12 (configuration not stated),–,69.6 µM (active)
CC1(C)CON(Cc2ccccc2Cl)C1=O,inactive,–
CCOc1nc(C(Cl)(Cl)Cl)ns1,–,0.944 µM (active)
CN=C=S,inactive,–
C=C(C)CN(CC)c1c([N+](=O)[O-])cc(C(F)(F)F)cc1[N+](=O)[O-],inactive,–
Nc1c(Cl)c(Cl)nc(C(=O)O)c1Cl,inactive,–
CC1(C)C(C=C(Cl)Cl)C1C(=O)OC(C#N)c1cccc(Oc2ccccc2)c1 (configuration not stated),inactive,–
Cc1cnc(C2=NC(C)(C(C)C)C(=O)N2)c(C(=O)O)c1 (configuration not stated),inactive,–
